Bioassay records from PubChem BioAssay.
dFosB act-1: mouse delta FosB homodimer activation; purified delta FosB, TAMRA-CDK5 oligo fluorescence polarization; percent of positive-control signal above neutral wells; activation, % at 25 µM; hit rate 0.99% among 340,000;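 active means mean activation above about 17%, with every replicate also reaching it, limit read from the data, passing the limit was not always enough; inconclusive means only one of the two conditions met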
Target sequence (P13346 whole entry, looked up): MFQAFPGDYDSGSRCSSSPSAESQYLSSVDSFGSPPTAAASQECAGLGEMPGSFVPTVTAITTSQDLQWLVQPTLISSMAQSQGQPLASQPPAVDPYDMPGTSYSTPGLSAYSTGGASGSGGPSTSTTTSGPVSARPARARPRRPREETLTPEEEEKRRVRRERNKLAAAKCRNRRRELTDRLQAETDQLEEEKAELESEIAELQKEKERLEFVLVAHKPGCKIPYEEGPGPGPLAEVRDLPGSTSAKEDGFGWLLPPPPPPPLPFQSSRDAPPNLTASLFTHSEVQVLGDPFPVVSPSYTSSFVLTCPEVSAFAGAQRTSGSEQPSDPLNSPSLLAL
CFTR F508del cor: correctors of CFTR F508del function in bronchial epithelial cells; activity (quench increase), % at 7.58 µM; hit rate 0.36% among 350,000; CFBE cells, YFP halide quenching; stimulated with forskolin plus potentiator P3; % fluorescence drop versus neutral controls;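 active means mean added fluorescence quench of at least 8% versus neutral control, with both replicates also reaching 8%; inconclusive means only one of the mean or replicate conditions met; inactive means mean below 8% and not both replicates reaching 8%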;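 further: cells transiently co-express mutant CFTR-F508del with the halide-sensitive YFP; corrector assay measuring rescue of mutant channel to the surface after 24 h compound exposure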
RAD54 inh: RAD54 (human) branch migration inhibition; Q92698; RAD54 Holliday junction branch migration, FAM/BHQ fluorescence; inhibition, % at 10.4 µM; hit rate 0.14% among 360,000;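 active means mean normalized replicate activity at least 40 and at least half of replicates scoring 40 or more; inconclusive means only one of the two criteria met; inactive means mean below 40 and under half of replicates reaching 40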;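 further: 0% = median of neutral control wells and 100% = median of positive control wells; inhibitors cause a drop in the FAM fluorescence signal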
PvdQ acylase: blocks Pseudomonas aeruginosa PvdQ acylase activity. inhibition, % at 10 µM. purified PvdQ acylase, fluorescence plate reader. AID 488965. hit rate 0.063% among 340,000; in the data active means inhibition above about 30%, passing the limit was not always enough; inconclusive means no clear call, values can overlap the other calls;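 further: 0% = vehicle neutral wells and 100% = reference inhibitor wells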
RAD52 inh: inhibitors of human RAD52 DNA annealing. hit rate 0.46% among 360,000. inhibition, % at 18.7 µM. AID 651710. recombinant RAD52 DNA annealing, FRET fluorescence;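 active means every replicate showing at least 50% inhibition; inconclusive means mean inhibition at least 50% but not in every replicate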
N-glyco inh: N-linked glycosylation inhibition; D54 ERlucT glycosylation luciferase reporter, 24 h; percent of 100 nM tunicamycin response; hit rate 0.23% among 360,000; AID 588692; reporter increase, % at 12.5 µM;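 active means mean luciferase reporter signal, scaled so untreated is 0 and the glycosylation-blocking control 100, at or above a set limit in every replicate; inconclusive means mean reaches the limit but not every replicate does; inactive means mean below the limit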;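 further: luciferase carries N-glycosylation sites so blocking glycosylation raises the light; 0% = median of neutral control wells and 100% = median of 100 nM tunicamycin wells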
dFosB act-2: activators of mouse delta FosB homodimer DNA binding; shares compounds with dFosB act-1; AID 588690; activation, % at 24.9 µM; 2,400 tested, under 10 active; purified delta FosB, TAMRA-CDK5 oligo fluorescence polarization; normalised: neutral wells 0, positive control 100;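 active means highest replicate activation at or above 34% and every replicate reaching that threshold; inconclusive means meets only one of the two criteria; inactive means meets neither criterion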;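 further: higher polarization means more probe DNA bound by delta FosB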
DNA binding: counter-screen for Rad54 inhibitors: DNA binding compounds | shares compounds with RAD54 inh | Acridine orange-DNA displacement, fluorescence polarization, 20 min | AC50, µM (top dose mostly 35 µM), inactives show top-dose activity change, negative = DNA binding | hit rate 8% among 460;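 active means signal drop giving an AC50 within twice the top valid tested concentration of each sample, actives reach about 35 µM in these data; inactive means activity opposite to expected, plus the rest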;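 further: polarization loss reports compound binding to salmon sperm DNA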
RAD52 DNA ctr: DNA binding artifact in RAD52 counter-screen | shares compounds with RAD52 inh | Salmon sperm DNA/acridine orange FP displacement | AC50, µM | hit rate 8% among 1,000 | AID 652128;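 active means fitted half-maximal concentration for signal loss at or below twice the highest dose tested, in every separate run, actives reach about 64 µM in these data; inconclusive means runs disagree, or flat partial signal loss, or poor fit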
An asterisk follows results filed as active; i = inactive; ? = inconclusive; / = no result shown. Hits are enriched below; roughly 1.5% of the tested compounds scored in any of these assays.

SMILES	dFosB act-1	CFTR F508del cor	RAD54 inh	PvdQ acylase	RAD52 inh	N-glyco inh	dFosB act-2	RAD52 DNA ctr	others
COc1ccc(OCC(O)CN2CCC(CN3C(=O)c4cccc5cccc(c45)C3=O)CC2)cc1 (stereo unspecified)	45*	6	/	7	96*	14	2	i
Cc1cc(C)c2sc(N(CCCN(C)C)C(=O)CN3C(=O)c4ccccc4C3=O)nc2c1	31*	0	41	3	67*	-1	-15	i
CCN(CC)CCNc1ncnc2c1sc1nc(N3CCOCC3)c3c(c12)CCCC3	31*	-2	/	14	66*	-10	-6	65µM*
CCCCCCCCCCCC1N=C(N)NC(CCCO)=C1C(=O)OC (stereo unspecified)	42*	-5	/	-5	88*	0	?	?
CCCC(=O)N1CC2(C1)CN(Cc1nccs1)[C@@H](CO)c1[nH]c3cc(OC)ccc3c12	/	1	/	/	/	/	/	/
CNC[C@H]1Oc2ccc(NC(=O)NC(C)C)cc2CC(=O)N([C@H](C)CO)C[C@H]1C	/	3	-10	/	-9	/	/	/
CN(C)CCCNc1cc(-c2ccccc2)nc2cc(-c3cccc(F)c3)nn12	56*	-8	90*	-9	67*	19	2	i	DNA binding=-25%
C/C=C/c1ccc([C@H]2[C@@H](CO)N(S(C)(=O)=O)[C@@H]2CN(CC)C(=O)CC)cc1	/	0	-1	/	11	/	/	/
Cc1cc(N2CCN(C)CC2)nc2ccc(NC(=S)NCCCN3CCc4ccccc4C3)cc12	31*	-3	80*	-8	100*	0	0	i	DNA binding=-19%
CCNC1CCC(Nc2ccnc3cc(Cl)ccc23)CC1 (stereo unspecified)	20*	1	55*	5	13	3	6	/	DNA binding=-2%
CO[C@H]1CN(C)C(=O)c2ccc(NC(=O)c3ccno3)cc2OC[C@@H](C)NC[C@@H]1C	/	2	/	/	/	/	/	/
CCCCCCCCn1c2c(c(=N)c3ccccc31)CCC2	-21	4	/	-10	43	14	/	/
CCc1ccc2nc(N(CCCN(C)C)C(=O)c3ccc(S(=O)(=O)N4CCCc5ccccc54)cc3)sc2c1	23*	2	10	1	71*	-7	7	i
COc1cccc2sc(N(CCCN(C)C)C(=O)c3ccc(S(=O)(=O)N4CCc5ccccc5C4)cc3)nc12	30*	2	17	9	70*	0	1	i
CC(C)NC(=O)Nc1cccc2c1O[C@@H](CN(C)Cc1ccncc1)[C@@H](C)CN([C@H](C)CO)C2=O	/	0	0	/	11	/	/	/
O=C1c2cccc(NCCNCCO)c2C(=O)c2cccc(NCCNCCO)c21	-21	5	/	17	63*	-22	/	4µM*
O=C(C1CCCC1)N1CC[C@@H]2[C@H]1c1cc(C3=CCCCC3)ccc1N[C@@H]2CO	/	3	/	/	6	/	/	/
O=C(C[C@@H]1C[C@H]2c3cc(NC(=O)NC4CCCC4)ccc3O[C@H]2[C@@H](CO)O1)NC1CCCC1	/	1	5	/	4	/	/	/
COc1cc(CNn2c(C)n[nH]c2=S)cc(Br)c1OCc1ccc(F)cc1	-3	/	/	-8	-3	2	/	/
Cc1cc(N2CCCC2)nc2ccc(NC(=S)NCCCN3CCC(C)CC3)cc12	46*	0	/	-2	76*	1	2	i
COc1ccc(CN(C)C[C@H]2Oc3c(NS(=O)(=O)c4c(C)noc4C)cccc3C(=O)N([C@H](C)CO)C[C@H]2C)cc1	/	0	0	/	0	/	/	/
COc1cc(OC)c2nc(C)c3c(c2c1)N(c1ccc(O)cc1)CC3	47*	/	51*	-30	/	28*	6	/	DNA binding=-3%
COc1cc(OC)c(C(=O)/C=C/c2ccc(OCc3ccccc3)c(OC)c2)c(OC)c1	3	-3	-2	-4	2	4	/	/
C[C@@H]1CN([C@@H](C)CO)S(=O)(=O)c2ccc(C3=CCCCC3)cc2O[C@@H]1CN(C)C(=O)Nc1ccc2c(c1)OCO2	/	-3	2	/	10	/	/	/
O=C(N[C@@H]1CC[C@H](CCNC(=O)C2CCOCC2)O[C@H]1CO)c1ccncc1	/	-3	3	/	2	/	/	/
SMILES	dFosB act-1	CFTR F508del cor	RAD54 inh	PvdQ acylase	RAD52 inh	N-glyco inh	dFosB act-2	RAD52 DNA ctr	others
CN(C)CCCn1c(SCC(=O)N2c3ccccc3Sc3ccccc32)nc2ccccc2c1=O	24*	/	6	9	69*	-13	0	i
CCOc1ccc(CCN2C(=S)N([C@@H](CC(C)C)CN3CCCC3CN3C(=S)NC[C@@H]3Cc3ccc(O)cc3)C[C@@H]2Cc2ccc(O)cc2)cc1 (stereo partly specified)	51*	3	-2	-8	79*	-8	1	i
CCN(c1ccccc1)S(=O)(=O)c1ccc(C(=O)N(CCCN(C)C)c2nc3cc4c(cc3s2)OCO4)cc1	29*	-2	20	-4	66*	-12	-3	i
O=S(=O)(c1ccccc1F)N1CCCCN2[C@H](CO)[C@@H](c3ccc(-c4ccccc4)cc3)[C@@H]2C1	/	-4	-10	/	3	/	/	/
CCOc1cc2[nH]c(=S)n(Cc3ccc(C(=O)NCCCN(CC)CC)cc3)c(=O)c2cc1OCC	30*	-1	51*	13	67*	-3	5	i	DNA binding=-13%
C/C=C/c1ccc2c(c1)O[C@@H](CN(C)C(=O)C1CC1)[C@H](C)CN([C@H](C)CO)S2(=O)=O	/	-3	/	/	/	/	/	/
C[C@H](CO)N1C[C@H](C)[C@@H](CN(C)C(=O)Cc2ccccc2)OCCCC[C@H](C)Oc2ccc(NC(=O)c3ccccc3)cc2C1=O	/	-1	-5	/	14	/	/	/
Cc1ccc(/C=N/NC(=O)c2nnn(-c3nonc3N)c2CNc2ccccc2)cc1	9	1	-5	-19	-7	2	/	/
COc1cccc(NC(=O)Nc2ccncc2)c1	-3	/	/	-17	/	-2	/	/
C[C@H]1CN([C@@H](C)CO)C(=O)c2cccc(NS(=O)(=O)c3ccc(F)cc3)c2O[C@@H]1CN(C)S(=O)(=O)c1cn(C)cn1	/	0	1	/	-6	/	/	/
CCN1CCN(c2cc(C)c3cc(NC(=S)NCCN(C)C)ccc3n2)CC1	20*	1	93*	-21	98*	0	7	/	DNA binding=-9%
CN(C)CCCN1C(=O)c2cccc3cccc(c23)C1=O	20*	?	102*	-12	58*	116*	3	i	DNA binding=-19%
